Source: PubChem
Bfl-1 A1 inh – caspase 3/7 activation in MEF A1-2A-BIM cells, primary screen, A1 inhibitor project, cell-based, luminescence, HTS; AID 2462, 2010; Caspase-Glo 3/7 luminescence, 3 h; percent of clofoctol response, vehicle zero; caspase activation, % (concentration not given with the values); actives 0.066% (n = 330,000);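 active = over half of replicate activation scores above 10%, or exactly half above 10 with the replicate mean above 10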
CSC inhib – cancer stem cell viability inhibitors, primary screen, luminescence | cancer stem cell-like cells viability | inhibition, % at 7.5 µM | actives 1.1% (n = 300,000); in the data active = inhibition above about 75%; tested in HMLE shEcad cells
aSyn 5UTR inh – MLPCN primary screen, SNCA 5' untranslated region | alpha-synuclein 5'UTR reporter, inhibitor activity | inhibition, % (tested at 7.5 µM) | actives 0.82% (n = 300,000) | AID 1813, 2009; in the data active = inhibition above about 60%;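 note: H4 neuroglioblastoma cells stably carrying SNCA 5'UTR luciferase fusion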
Mdm2-MdmX inh – inhibitors of human Mdm2-MdmX association, primary screen, cell-based, luminescence, split luciferase, SaOS-2, uHTS. Protein Mdm4 (Homo sapiens) + E3 ubiquitin-protein ligase Mdm2 (Homo sapiens), …. SaOS-2 split-luciferase Mdm2/MdmX complementation. inhibition, % at 8 µM. actives 3% (n = 330,000);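 active = inhibition of at least 50% at 8 µM in the primary screen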
Target sequence (O15151 whole entry, looked up): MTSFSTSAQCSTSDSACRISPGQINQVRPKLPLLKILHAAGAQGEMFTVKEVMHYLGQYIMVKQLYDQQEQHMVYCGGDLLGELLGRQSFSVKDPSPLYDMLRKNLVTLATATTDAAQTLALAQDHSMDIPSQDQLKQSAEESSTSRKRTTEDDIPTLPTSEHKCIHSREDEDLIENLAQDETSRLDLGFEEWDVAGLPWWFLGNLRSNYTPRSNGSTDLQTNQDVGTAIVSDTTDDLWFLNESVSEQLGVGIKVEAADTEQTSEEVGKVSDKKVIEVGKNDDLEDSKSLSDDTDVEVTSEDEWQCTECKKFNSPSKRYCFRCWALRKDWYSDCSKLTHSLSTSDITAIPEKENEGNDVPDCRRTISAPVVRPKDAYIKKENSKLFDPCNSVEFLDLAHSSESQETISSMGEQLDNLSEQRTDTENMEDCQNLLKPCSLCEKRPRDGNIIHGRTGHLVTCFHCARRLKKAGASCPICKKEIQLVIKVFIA
Target sequence (Q00987 whole entry, looked up): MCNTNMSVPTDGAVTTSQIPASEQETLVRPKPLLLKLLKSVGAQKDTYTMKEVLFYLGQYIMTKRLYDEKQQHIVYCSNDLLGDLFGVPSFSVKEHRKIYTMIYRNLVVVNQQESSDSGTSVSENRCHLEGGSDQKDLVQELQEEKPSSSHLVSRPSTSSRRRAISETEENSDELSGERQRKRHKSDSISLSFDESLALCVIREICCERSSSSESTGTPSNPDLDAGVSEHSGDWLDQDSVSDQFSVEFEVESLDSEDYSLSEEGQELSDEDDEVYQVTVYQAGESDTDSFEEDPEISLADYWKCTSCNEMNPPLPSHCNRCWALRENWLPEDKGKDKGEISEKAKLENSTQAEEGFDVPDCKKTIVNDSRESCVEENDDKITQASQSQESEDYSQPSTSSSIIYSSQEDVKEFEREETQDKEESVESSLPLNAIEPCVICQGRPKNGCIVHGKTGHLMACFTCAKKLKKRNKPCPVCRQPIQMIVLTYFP
Beta cell apopt – inhibitors of cytokine-induced beta cell apoptosis, primary screen, luminescence | INS-1E cytokine-induced death, ATP luminescence, 48 h; percent of positive-control rescue, neutral wells zero | protection from apoptosis, % (no concentration beside the values) | AID 435005, 2010 | actives 0.8% (n = 300,000);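 active = Every replicate reaches about 75%, or at least half do and their mean reaches it too, limit read from the data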;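 note: higher means more ATP so stronger rescue from cytokine killing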
Mdm2-MdmX conf – Mdm2-MdmX complex disruptors, retested hits, confirmation, luminescence, single concentration | shares compounds with Mdm2-MdmX inh | Mdm2-MdmX binding, luminescent assay | inhibition, % at 8 µM | actives 55% (n = 10,000); in the data active = inhibition above about 40%
Full FLuc ctr – full-length luciferase signal inhibition, confirmation, counter-screen for Mdm2/MdmX interaction inhibitor project, cell-based, single concentration, SaOS-2; inhibition, % at 8 µM; AID 504607, 2011; actives 77% (n = 6,200); SaOS-2 full-length luciferase counterscreen, luminescence; shares compounds with Mdm2-MdmX inh;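 active = mean inhibition at 8 µM reaching about 37%, which flags the compound as non-specific, limit read from the data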;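 note: p53-null SaOS-2 cells with luciferase driven by a doxycycline-inducible promoter; compound on cells about two nights before reading with doxycycline added after day one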
Of the large screens only hits and unclear results are named; the others gave an inactive call (follow-up assays come after a bar, where shown). Most compounds without a hit are left out; they make up all but 4.1% or so of the library.

Cc1ccc(S(=O)(=O)NC(=NC2CCCCC2)c2ccc(Cl)cc2)cc1	none
COc1cc2c(cc1NC(=O)COC(=O)c1ccccc1)oc1ccccc12	none
NC1=NC[C@H](Cc2ccccc2)N1CCCCC1CCCCC1	Mdm2-MdmX inh 78, Beta cell apopt 112 | Mdm2-MdmX conf inactive
COC(=O)c1cnn(-c2ccccc2)c1/C=N/NC(=S)Nc1ccc(Cl)cc1	Mdm2-MdmX inh 52.4 | Mdm2-MdmX conf 53.8 | Full FLuc ctr 54.0
CC[C@@]1(O)C(=O)OCc2c1cc1n(c2=O)Cc2cc3c(N)cccc3nc2-1	aSyn 5UTR inh 102.5, Mdm2-MdmX inh 100.3, Beta cell apopt 98.4 | Mdm2-MdmX conf 95.8 | Full FLuc ctr 52.8
Cc1nc(N2CCC(C)CC2)c2c(C)c(C(=O)Nc3cccc(C(F)(F)F)c3)sc2n1	none
COc1ccc(C(=O)COC(=O)c2cc(=O)c3ccccc3o2)cc1	none (no result: CSC inhib, aSyn 5UTR inh)
C/C(=N/Nc1cc(-c2ccccc2)nc(-c2ccccc2)n1)c1ccc(O)cc1	CSC inhib 106, Mdm2-MdmX inh 56 | Mdm2-MdmX conf inactive
CCOc1cc(CNCCCN2CCOCC2)cc(Br)c1OCc1ccccc1Cl	aSyn 5UTR inh 96, Mdm2-MdmX inh 92 | Mdm2-MdmX conf inactive | Full FLuc ctr 52
CCc1cc(C(=O)OC)c(NC(=O)CSc2nccn2C)s1	none
Cc1ccc(C)c(N2CCN(CCCNC(=O)Cn3cccc3C(=O)c3ccccc3)CC2)c1	Mdm2-MdmX inh 59 | Mdm2-MdmX conf inactive
C[C@@H]1CC=C[C@H]2[C@H]1C(=O)N(Cc1ccccc1)[C@H]2c1ccoc1	none
CC(NC(=O)[C@H](Cc1c[nH]c2ccccc12)NC(=O)[C@@H]1Cc2ccccc2CN1)c1ccccc1 (stereo not given in full)	none
O=C(Cn1cnc2c(nnn2Cc2ccc(F)cc2)c1=O)Nc1ccc2c(c1)OCCO2	Mdm2-MdmX inh 71.4 | Mdm2-MdmX conf inactive
CC(C)NC(=NCc1ccc(Cl)cc1Cl)Nc1ccccc1	none
Nc1nnnn1/N=C/c1cc(Cl)cc(Cl)c1OCc1ccc(Cl)cc1Cl	Mdm2-MdmX inh 81 | Mdm2-MdmX conf inactive
Cc1nc(CSc2nc3[nH]ncc3c(=O)n2-c2ccccc2)cs1	none (no result: CSC inhib)
COc1ccc(-c2nn(-c3ccccc3)cc2/C=C2/SC(=S)N(Cc3ccco3)C2=O)c(C)c1	Mdm2-MdmX inh 59 | Mdm2-MdmX conf inactive
CC(=O)Nc1ccc(NC(=O)COC(=O)c2c3c(nc4ccccc24)CCN(Cc2ccccc2)C3)cc1	Mdm2-MdmX inh 50.9 | Mdm2-MdmX conf 56.2 | Full FLuc ctr 84.0
Oc1ccccc1/C=N/Nc1nccnc1Cl	CSC inhib 88, aSyn 5UTR inh 88, Mdm2-MdmX inh 71, Beta cell apopt 94 | Mdm2-MdmX conf 65 | Full FLuc ctr inactive
CSc1nc(Oc2ccc3ccccc3c2)c2sccc2n1	aSyn 5UTR inh 82.3, Mdm2-MdmX inh 54.6 | Mdm2-MdmX conf 66.5 | Full FLuc ctr 42.6
COc1cc(C2=NOC(C(=O)NCc3ccco3)C2)cc(OC)c1OC (stereo not given)	Mdm2-MdmX inh 64 | Mdm2-MdmX conf 57 | Full FLuc ctr 73
Cc1ccnc(N/C=C(\C#N)c2nc(-c3cccc(Br)c3)cs2)c1	Mdm2-MdmX inh 53 | Mdm2-MdmX conf inactive
Cc1noc(C)c1CSc1nc2sc3c(c2c(=O)n1C)CCCC3	none (no result: CSC inhib)
CCN(C(=O)c1cc2c(=O)[nH]c3ccc(C)cc3c2s1)c1ccccc1C	Mdm2-MdmX inh 57 | Mdm2-MdmX conf inactive
CCOc1cc(CNCCN2CCOCC2)ccc1OCc1ccccc1Cl	none
O=C(NCc1ncc(C(F)(F)F)cc1Cl)Nc1ccccc1	none
CCOC(=O)c1c(-c2ccc(C)o2)csc1NC(=O)CSc1nnc(C)s1	none
Cc1sc2ncnc(Nc3ccccc3)c2c1C	none
O=C(NCCCCNC(=O)c1ccc(Br)cc1)c1ccc(Br)cc1	Mdm2-MdmX inh 76.9 | Mdm2-MdmX conf inactive
